# Measured values: PubChem BioAssay (NCATS)
# Records with an inconclusive call do not appear. Calls of active or inactive are those of the source. Unless noted, calls come from the whole dose curve; as a rule, active = well fitted inhibition curve with a large enough effect; inconclusive = small, poorly fitted or top-dose-only effect; inactive = flat fitted curve, though single readings scatter.
# Tested on: not listed separately
# Assay: qHTS assay for small molecule agonists of retinoid X receptor alpha signaling (AID 588544; calls by dose curve)
# Conditions: HEK293T RXRa-UAS-bla, beta-lactamase reporter, 18 h; 530 nm emission
row,SMILES,max response [%]
1,Cc1cc(O)c2c(c1)C(=O)c1cccc(O)c1C2=O,0.103
2,O=C1c2cccc(O)c2C(=O)c2c(O)cc(CO)cc21,11.8
3,OC[C@@H](O)[C@@H](O)[C@H](O)[C@@H](O)CO,-9.11
4,C[C@]12CC[C@@H]3c4ccc(O)cc4CC[C@H]3[C@H]1CC[C@H]2O,14

# Molecular target: Retinoic acid receptor RXR-alpha (Homo sapiens) (UniProt P19793)
# Sequence (P19793 whole entry, looked up): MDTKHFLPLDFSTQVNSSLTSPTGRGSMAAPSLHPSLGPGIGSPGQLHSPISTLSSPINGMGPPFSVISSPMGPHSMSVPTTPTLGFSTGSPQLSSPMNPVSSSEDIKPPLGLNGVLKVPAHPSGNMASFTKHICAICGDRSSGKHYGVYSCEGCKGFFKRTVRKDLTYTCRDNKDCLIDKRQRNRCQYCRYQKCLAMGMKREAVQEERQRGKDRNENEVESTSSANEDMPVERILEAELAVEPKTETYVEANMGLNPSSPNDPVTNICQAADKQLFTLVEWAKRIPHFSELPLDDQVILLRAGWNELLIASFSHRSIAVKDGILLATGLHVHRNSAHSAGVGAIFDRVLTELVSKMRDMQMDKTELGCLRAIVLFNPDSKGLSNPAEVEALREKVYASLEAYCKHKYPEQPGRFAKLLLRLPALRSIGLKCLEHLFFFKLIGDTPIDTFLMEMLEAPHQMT
# Assay: as above
# Conditions: HEK293T RXRa-UAS-bla, beta-lactamase reporter, 18 h; series mostly up to 76.7 µM; activation: at the top concentration
row,SMILES,activation
1,Cc1cc(O)c2c(c1)C(=O)c1cccc(O)c1C2=O,5.84% (inactive)
2,O=C1c2cccc(O)c2C(=O)c2c(O)cc(CO)cc21,-5.46% (inactive)
3,OC[C@@H](O)[C@@H](O)[C@H](O)[C@@H](O)CO,23.2% (inactive)
4,C[C@]12CC[C@@H]3c4ccc(O)cc4CC[C@H]3[C@H]1CC[C@H]2O,-27.6% (inactive)

# Molecular target: Thyroid hormone receptor beta (Homo sapiens) (UniProt P10828)
# Sequence (P10828 whole entry, looked up): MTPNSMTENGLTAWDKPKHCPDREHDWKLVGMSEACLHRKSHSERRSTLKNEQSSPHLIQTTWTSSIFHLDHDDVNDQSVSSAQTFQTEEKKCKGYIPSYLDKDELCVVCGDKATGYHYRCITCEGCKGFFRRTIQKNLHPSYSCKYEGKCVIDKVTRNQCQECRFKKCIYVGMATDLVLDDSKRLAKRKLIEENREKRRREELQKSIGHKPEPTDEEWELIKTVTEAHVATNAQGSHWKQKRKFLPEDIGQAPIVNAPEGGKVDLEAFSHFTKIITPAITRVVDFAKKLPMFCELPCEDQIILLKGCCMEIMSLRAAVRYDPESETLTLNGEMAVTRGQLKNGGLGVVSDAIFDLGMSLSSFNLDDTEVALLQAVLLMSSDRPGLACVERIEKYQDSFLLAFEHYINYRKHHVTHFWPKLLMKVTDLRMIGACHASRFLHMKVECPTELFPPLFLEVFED
# Assay: qHTS assay for small molecule agonists of thyroid hormone receptor beta signaling (AID 588545; calls by dose curve)
# Conditions: TR-UAS-bla GripTite HEK 293, beta-lactamase ratio, agonist mode, 18 h, percent of T3 response, DMSO as zero; series mostly up to 76.7 µM; activation: at the top concentration
# Source text: NIH Chemical Genomics Center [NCGC]
# U.S. Environmental Protection Agency [EPA]
# National Institutes of Environmental Health Sciences [NIEHS]
# National Toxicology Program [NTP]
# Thyroid hormone receptor (TR) belongs to nuclear hormone receptor superfamily. There are two subtypes for TR: TR-alpha and TR-beta. TR-beta plays a major role in regulating plasma cholesterol levels and it mediates the biological activities of thyroid hormone. Screening environmental chemicals on TR-beta signaling will provide important information for the mechanism of compound action.
# NCGC Assay Protocol Summary
# Using a beta-lactamase reporter-gene under control of the TR response element, a cell-based assay [GeneBLAzer TR-UAS-bla-GripTite assay developed by Invitrogen] was used to measure TR-beta signaling in agonist mode. TR-UAS-bla-GripTite HEK 293 cells were used with assay medium containing 2% charcoal/dextran FBS, 0.1 mM NEAA and 1 mM sodium pyruvate. The assay was performed in clear bottom black Greiner 1536-well plates. T3 was used as a positive control in the screen. Library compounds were measured for their ability to stimulate the reporter gene activity. Compounds were screened in a titration series in 1536-well format. The fluorescence intensity (405 nm excitation, 460/530 nm emission) was measured using an EnVision plate reader. Data was normalized relative to T3 control (10 nM, 100%), and DMSO only wells (basal, 0%). Concentration-response titration points for each compound were fitted to the Hill equation yielding concentrations of half-maximal stimulation (EC50) and maximal response (efficacy) values.
# qHTS protocol for TR-beta beta-lactamase assay in agonist mode
# [Step] [Parameter] [Value] [Description]
# 1. Reagent; 6 uL; 2500 cells/well
# 2. Incubation; 37 C for 4 hrs
# - Dose response; start 3.8 uM, 1:3 dilutions, duplicates in first column
# - Two columns of each 10 and 0.4 nM (finals) concentrations.
# 5. Incubation; 37 C for 18 hrs
# 6. Detection reagent; 1 uL of CCF4-dye
# 7. Incubation; RT for 2 hrs
# 8. Detection; Fluorescence; Envision plate reader
row,SMILES,activation
1,O=C1c2cccc(O)c2C(=O)c2c(O)cc(CO)cc21,-2.89% (inactive)
2,CC(C=CC1=C(C)CCCC1(C)C)=CC=CC(C)=CC(=O)Nc1ccc(O)cc1,-5.13% (inactive)
3,OC[C@@H](O)[C@@H](O)[C@H](O)[C@@H](O)CO,-4.93% (inactive)
4,C[C@]12CC[C@@H]3c4ccc(O)cc4CC[C@H]3[C@H]1CC[C@H]2O,-13.1% (inactive)

# Tested on: not listed separately
# Assay: qHTS assay for small molecule antagonists of retinoid X receptor alpha signaling (AID 588546; active = well fitted inhibition curve with a large enough effect in the signal ratio, with a control signal flat, not every such curve was filed as active; the % refers to the signal ratio;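 note: cells stimulated with 9-cis-retinoic acid as agonist; % is set by controls: 0 for no effect and ±100 for the full control effect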)
# Conditions: HEK293T RXRa-UAS-bla, beta-lactamase ratio, antagonist mode; measured here: W530 green channel, cytotoxicity proxy
# Summary of the method: (§1)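 Beta-lactamase reporter inhibition, read as CCF4 fluorescence ratio (ex 405, em 460/530 nm) after 2 h at RT. HEK293T UAS-bla cells, 2500/well, were stimulated with 9-cis-RA at 500 or 100 nM final alongside test compound for 18 h at 37 C.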
row,SMILES,max response [%]
1,Cc1cc(O)c2c(c1)C(=O)c1cccc(O)c1C2=O,-3.99
2,O=C1c2cccc(O)c2C(=O)c2c(O)cc(CO)cc21,-0.0097
3,OC[C@@H](O)[C@@H](O)[C@H](O)[C@@H](O)CO,-4.07
4,C[C@]12CC[C@@H]3c4ccc(O)cc4CC[C@H]3[C@H]1CC[C@H]2O,6.57

# Molecular target: Retinoic acid receptor RXR-alpha (Homo sapiens) (UniProt P19793)
# Assay: as above
# Conditions: HEK293T RXRa-UAS-bla, beta-lactamase ratio, antagonist mode
# Summary of the method: as §1
row,SMILES,max response
1,Cc1cc(O)c2c(c1)C(=O)c1cccc(O)c1C2=O,11.5% (inactive)
2,O=C1c2cccc(O)c2C(=O)c2c(O)cc(CO)cc21,15.1% (inactive)
3,OC[C@@H](O)[C@@H](O)[C@H](O)[C@@H](O)CO,-2% (inactive)
4,C[C@]12CC[C@@H]3c4ccc(O)cc4CC[C@H]3[C@H]1CC[C@H]2O,-12.2% (inactive)

# Molecular target: Thyroid hormone receptor beta (Homo sapiens) (UniProt P10828)
# Assay: qHTS assay for small molecule antagonists of thyroid hormone receptor beta signaling (AID 588547; active = well fitted inhibition curve with a large enough effect in the signal ratio, with a control signal flat, not every such curve was filed as active; the % refers to the signal ratio;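 note: cells stimulated with 0.4 nM T3 agonist during compound exposure; % is set by controls: 0 for no effect and ±100 for the full control effect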)
# Conditions: TR-UAS-bla HEK293, beta-lactamase ratio, antagonist mode, 18 h
# Summary of the method: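 TR-UAS-bla GripTite HEK293 cells in 2% charcoal/dextran FBS medium; compounds 0.59 nM to 92 uM with T3 at 0.4nM final, 18 h at 37 C. Beta-lactamase read by CCF4 fluorescence (460/530 nm); Hill fits gave IC50 and efficacy.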
row,SMILES,activity change % (negative = inhibition)
1,Cc1cc(O)c2c(c1)C(=O)c1cccc(O)c1C2=O,3.18% (inactive)
2,O=C1c2cccc(O)c2C(=O)c2c(O)cc(CO)cc21,26.1% (inactive)
3,OC[C@@H](O)[C@@H](O)[C@H](O)[C@@H](O)CO,1.79% (inactive)
4,C[C@]12CC[C@@H]3c4ccc(O)cc4CC[C@H]3[C@H]1CC[C@H]2O,-1.66% (inactive)

# Molecular target: Luciferin 4-monooxygenase (Photinus pyralis) (UniProt P08659)
# Sequence (P08659 whole entry, looked up): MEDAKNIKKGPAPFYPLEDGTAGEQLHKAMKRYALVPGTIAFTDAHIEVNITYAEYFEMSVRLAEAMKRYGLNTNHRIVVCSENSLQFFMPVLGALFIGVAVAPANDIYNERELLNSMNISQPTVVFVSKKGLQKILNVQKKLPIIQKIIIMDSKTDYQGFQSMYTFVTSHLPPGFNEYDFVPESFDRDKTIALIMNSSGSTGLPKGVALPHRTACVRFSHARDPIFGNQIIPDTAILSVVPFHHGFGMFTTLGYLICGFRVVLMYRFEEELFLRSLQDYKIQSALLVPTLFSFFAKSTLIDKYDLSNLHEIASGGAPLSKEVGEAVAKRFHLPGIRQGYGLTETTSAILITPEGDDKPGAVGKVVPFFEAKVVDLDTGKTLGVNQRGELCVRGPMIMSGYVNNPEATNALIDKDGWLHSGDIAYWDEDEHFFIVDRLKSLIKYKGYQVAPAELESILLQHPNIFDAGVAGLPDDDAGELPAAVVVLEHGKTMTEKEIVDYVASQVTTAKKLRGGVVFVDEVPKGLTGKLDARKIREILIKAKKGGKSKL
# Assay: Biochemical firefly luciferase enzyme assay for NPC (AID 624030);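 note: purified P. pyralis luciferase at 10 nM with luciferin and ATP substrate; 0% = DMSO and -100% = full luciferase inhibition by PTC124 control; nearly all actives have a fitted effect of over 70% in size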
# Conditions: purified P. pyralis luciferase, luminescence, 5 min; series mostly up to 58.6 µM; activity change, negative = inhibition: at the top concentration
# Summary of the method: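 Purified P. pyralis luciferase at 10 nM in 50 mM Tris Acetate (final), luminescence read within 5 minutes of enzyme addition to compounds. Activity normalised to PTC124 versus DMSO; concentration-response curves classed by r2, magnitude and activity.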
row,SMILES,"activity change, negative = inhibition"
1,CC1(C)[C@H](O[C@H]2O[C@H](C(=O)O)[C@@H](O)[C@H](O)[C@H]2O[C@@H]2O[C@H](C(=O)O)[C@@H](O)[C@H](O)[C@H]2O)CC[C@@]2(C)[C@H]1CC[C@]1(C)[C@H]2C(=O)C=C2[C@H]3C[C@@](C)(C(=O)O)CC[C@]3(C)CC[C@]21C,-15.5% (inactive)
2,Nc1nc2c(c(=O)[nH]1)N(C=O)[C@H](CNc1ccc(C(=O)N[C@@H](CCC(=O)O)C(=O)O)cc1)CN2,21.6% [at 24.9 µM] (inactive)
3,CCCCCCCN(CC)CCCC(O)c1ccc(NS(C)(=O)=O)cc1 (configuration not stated),0.134% (inactive)
4,Cc1onc(-c2ccccc2)c1C(=O)N[C@@H]1C(=O)N2[C@@H](C(=O)O)C(C)(C)S[C@@H]12,0.469% (inactive)
5,CCCCCCCCCCCC(CC1OC(=O)C1CCCCCC)OC(=O)C(CC(C)C)NC=O (configuration not stated),-1.47% (inactive)
6,Nc1ccn(C[C@@H](CO)OCP(=O)(O)O)c(=O)n1,0.775% (inactive)
7,OCC(O)C(O)C(O)CO (configuration not stated),0.378% (inactive)
8,C[C@H]1C[C@H]2[C@@H]3CCC4=CC(=O)C=C[C@]4(C)[C@@H]3C(=O)C[C@]2(C)[C@@]1(O)C(=O)CO,1.83% (inactive)
9,COc1ccc2c(c1OC)C(=O)OC2[C@H]1c2c(cc3c(c2OC)OCO3)CCN1C (some centres not stated),4.08% (inactive)
10,Nc1ccn(C2CO[C@H](CO)O2)c(=O)n1 (some centres not stated),-0.408% (inactive)
11,N[C@H]1CN(c2c(F)cc3c(=O)c(C(=O)O)cn(C4C[C@@H]4F)c3c2Cl)CC12CC2 (some centres not stated),-0.878% (inactive)
12,COC1=C(OC)C(=O)C(CC=C(C)CCC=C(C)CCC=C(C)CCC=C(C)CCC=C(C)CCC=C(C)CCC=C(C)CCC=C(C)CCC=C(C)CCC=C(C)C)=C(C)C1=O,0.937% (inactive)
13,O=C(O)C(=O)Nc1cccc(C2=NN=N[N]2)c1,-7.23% (inactive)
14,C#CCC(Cc1cnc2nc(N)nc(N)c2n1)c1ccc(C(=O)N[C@@H](CCC(=O)O)C(=O)O)cc1 (some centres not stated),-3.68% (inactive)
15,COc1ccc([C@@H]2CNC(=O)C2)cc1OC1CCCC1,0.525% [at 24.9 µM] (inactive)
16,CCCCCCCCCCCCCCCC(=O)OC[C@@H](NC(=O)C(Cl)Cl)[C@H](O)c1ccc([N+](=O)[O-])cc1,-6.27% (inactive)
17,O=C1c2c(O)cccc2[C@@H]([C@@H]2O[C@H](CO)[C@@H](O)[C@H](O)[C@H]2O)c2cc(CO)cc(O)c21,-13.6% (inactive)
18,CCC(C(=O)O)C1CCC(C)C(C(C)C(O)C(C)C(=O)C(CC)C2OC3(C=CC(O)[C@@]4(CC[C@](C)(C5CC[C@@](O)(CC)C(C)O5)O4)O3)C(C)CC2C)O1 (some centres not stated),0.131% (inactive)
